Screening data deposited in PubChem BioAssay by National Center for Advancing Translational Sciences (NCATS).
Shown is part of a subset that was picked to be rich in hits.
nsP2pro inh = blocks chikungunya virus nsP2 protease peptide cleavage. FRET peptide cleavage, nsP2pro, fluorescence 1 h. 31,000 compounds, 1.1% hits. Potency, µM (top dose mostly 24.9 µM), without a hit: top-dose activity change, negative = inhibition, usual class: inhibitors; note: nearly all actives have a fitted effect of over 60% in size
Target sequence (Q8JUX6 whole entry, looked up): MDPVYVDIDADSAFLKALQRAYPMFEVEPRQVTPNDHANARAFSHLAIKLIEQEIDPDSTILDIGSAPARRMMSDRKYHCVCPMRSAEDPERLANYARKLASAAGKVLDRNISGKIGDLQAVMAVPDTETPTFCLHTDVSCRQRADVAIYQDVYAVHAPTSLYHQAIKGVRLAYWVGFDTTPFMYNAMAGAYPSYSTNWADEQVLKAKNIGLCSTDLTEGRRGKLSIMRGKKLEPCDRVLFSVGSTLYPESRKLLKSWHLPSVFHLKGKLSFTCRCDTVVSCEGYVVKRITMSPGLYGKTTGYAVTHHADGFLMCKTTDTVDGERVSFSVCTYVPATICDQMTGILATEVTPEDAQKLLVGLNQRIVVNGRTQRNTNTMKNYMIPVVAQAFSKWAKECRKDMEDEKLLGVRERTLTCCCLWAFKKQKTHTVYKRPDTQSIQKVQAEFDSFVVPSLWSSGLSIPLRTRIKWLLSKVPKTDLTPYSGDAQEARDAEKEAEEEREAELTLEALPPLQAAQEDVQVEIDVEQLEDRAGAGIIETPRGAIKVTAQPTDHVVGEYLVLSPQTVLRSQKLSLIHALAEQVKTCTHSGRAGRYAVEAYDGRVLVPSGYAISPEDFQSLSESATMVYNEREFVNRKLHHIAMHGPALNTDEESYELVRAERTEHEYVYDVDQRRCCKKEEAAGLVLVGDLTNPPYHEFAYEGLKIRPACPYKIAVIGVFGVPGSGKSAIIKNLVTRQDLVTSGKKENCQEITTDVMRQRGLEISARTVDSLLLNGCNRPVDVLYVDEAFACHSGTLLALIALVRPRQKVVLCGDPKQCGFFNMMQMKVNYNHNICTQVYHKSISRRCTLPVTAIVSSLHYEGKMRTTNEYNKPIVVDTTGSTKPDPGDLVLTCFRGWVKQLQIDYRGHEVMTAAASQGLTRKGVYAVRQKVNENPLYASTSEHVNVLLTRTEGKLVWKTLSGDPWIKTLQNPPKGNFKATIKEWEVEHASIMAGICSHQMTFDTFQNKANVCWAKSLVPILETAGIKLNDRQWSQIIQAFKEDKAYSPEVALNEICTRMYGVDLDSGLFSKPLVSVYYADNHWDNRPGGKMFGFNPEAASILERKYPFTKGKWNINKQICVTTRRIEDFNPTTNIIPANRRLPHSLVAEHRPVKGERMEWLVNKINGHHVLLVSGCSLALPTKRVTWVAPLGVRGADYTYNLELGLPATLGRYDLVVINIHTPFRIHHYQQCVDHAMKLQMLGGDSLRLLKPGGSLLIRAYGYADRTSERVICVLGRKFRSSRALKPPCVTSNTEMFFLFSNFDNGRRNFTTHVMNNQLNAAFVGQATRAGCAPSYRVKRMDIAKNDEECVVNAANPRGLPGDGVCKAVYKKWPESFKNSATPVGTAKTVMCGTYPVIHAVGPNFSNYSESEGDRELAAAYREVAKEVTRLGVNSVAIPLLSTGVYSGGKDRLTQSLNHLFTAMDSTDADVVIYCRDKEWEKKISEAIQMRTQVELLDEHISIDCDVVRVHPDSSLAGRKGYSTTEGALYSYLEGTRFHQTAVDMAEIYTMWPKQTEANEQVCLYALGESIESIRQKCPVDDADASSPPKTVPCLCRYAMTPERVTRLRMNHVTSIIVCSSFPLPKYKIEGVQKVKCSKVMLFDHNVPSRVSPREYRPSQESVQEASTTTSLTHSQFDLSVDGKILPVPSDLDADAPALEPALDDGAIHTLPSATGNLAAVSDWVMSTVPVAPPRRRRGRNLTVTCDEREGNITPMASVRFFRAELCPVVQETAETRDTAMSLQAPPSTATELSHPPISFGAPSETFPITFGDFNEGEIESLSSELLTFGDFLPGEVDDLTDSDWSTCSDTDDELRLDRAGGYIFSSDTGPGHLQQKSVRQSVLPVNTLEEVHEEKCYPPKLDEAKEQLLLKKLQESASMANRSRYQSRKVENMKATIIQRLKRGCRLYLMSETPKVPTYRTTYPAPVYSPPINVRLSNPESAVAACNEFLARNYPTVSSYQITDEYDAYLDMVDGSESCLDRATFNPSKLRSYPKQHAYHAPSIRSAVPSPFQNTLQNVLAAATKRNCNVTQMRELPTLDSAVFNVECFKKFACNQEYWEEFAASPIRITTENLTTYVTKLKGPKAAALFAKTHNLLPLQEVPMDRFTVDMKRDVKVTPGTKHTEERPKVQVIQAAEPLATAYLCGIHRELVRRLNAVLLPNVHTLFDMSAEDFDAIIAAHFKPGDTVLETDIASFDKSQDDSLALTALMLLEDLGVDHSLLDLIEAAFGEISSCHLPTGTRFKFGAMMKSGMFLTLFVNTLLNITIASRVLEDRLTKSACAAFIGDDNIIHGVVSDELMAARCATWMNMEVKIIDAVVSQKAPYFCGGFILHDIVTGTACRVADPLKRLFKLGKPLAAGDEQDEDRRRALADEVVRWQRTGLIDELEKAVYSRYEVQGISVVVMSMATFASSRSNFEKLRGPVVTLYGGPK
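Recombinant nsP2pro (150 nM) was preincubated with compound 15 min at room temperature in 10 mM Tris-HCl pH 8.0, 0.01% Tween 20. Peptide 2 FRET substrate (2.5 uM) was then added and fluorescence read after 1 h. Seven-point series, up to 25 uM.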
nsP2 cell sec = cell-based CHIKV nsP2 protease inhibition, secondary | shares compounds with nsP2pro inh | cell-based CHIKV nsP2 protease reporter assay | Potency, µM (series often up to 51.1 µM), for inactives: top-dose activity change, negative = inhibition, hits mostly inhibitors | 450 compounds, 10% hits | AID 1964100; note: nearly all actives have a fitted effect of over 70% in size
NSP2 full ctr = selectivity test for CHIKV nsP2 protease inhibitors: full-length NSP2; shares compounds with nsP2pro inh; AID 1964101; Full-length CHIKV NSP2 protease enzymatic counterscreen; Potency, µM (highest dose often 50.7 µM), for inactives: at the highest dose activity change, negative = inhibition, hits mostly inhibitors; 410 compounds, 39% hits; note: nearly all actives have a fitted effect of over 65% in size
Furin counterscr = selectivity counter-screen for CHIKV nsP2 protease inhibitors: human furin; Recombinant human furin enzymatic counterscreen, fluorogenic substrate; shares compounds with nsP2pro inh; AID 1964102; 410 compounds, 6% hits; Potency, µM (top dose mostly 50.6 µM), inactives show top-dose activity change, negative = inhibition, actives largely listed as inhibitors
nsP2 NS23 pep = selectivity test for CHIKV nsP2 protease inhibitors: endogenous NS2/3 peptide; Purified CHIKV nsP2 protease, endogenous NS2/3 peptide cleavage; 410 compounds, 34% hits; Potency, µM (doses to about 51 µM), without a hit: at the top dose activity change, negative = inhibition, most hits filed as inhibitors; shares compounds with nsP2pro inh; note: nearly all actives have a fitted effect of over 55% in size
Papain counter = selectivity counter-screen for CHIKV nsP2 protease inhibitors: papain. shares compounds with nsP2pro inh. 410 compounds, 5% hits. AID 1964104. Potency, µM (top dose mostly 51 µM), inactives show at the highest dose activity change, negative = inhibition, most hits filed as inhibitors. purified papain protease activity, enzymatic inhibition
nsP2pro confirm = confirmation of CHIKV nsP2 protease inhibitors | shares compounds with nsP2pro inh | CHIKV nsP2 protease enzymatic activity, qHTS | Potency, µM (doses to about 25.5 µM), for inactives: top-dose activity change, negative = inhibition, hits mostly inhibitors | 410 compounds, 43% hits | AID 1964105; note: nearly all actives have a fitted effect of over 75% in size
HCV NS3 4A cs = selectivity counter-screen for CHIKV nsP2 protease inhibitors: HCV NS3/4A | Potency, µM (top dose mostly 50.9 µM), hits mostly inhibitors | AID 1964106 | HCV NS3/4A protease biochemical counterscreen | 410 compounds, 20% hits | shares compounds with nsP2pro inh; note: nearly all actives have a fitted effect of over 55% in size
* = called active by the depositor; i = inactive; ? = inconclusive; ! = not active in a repeat; [ ] = another dose, or the depositor's remark. Calls come from the whole dose curve. % is set by controls: 0 for no effect and ±100 for the full control effect; potency is the fitted concentration of half-maximal effect.

SMILES	nsP2pro inh	others
CC(C)c1noc(Cn2nc(-c3ccccc3)c3ccccc3c2=O)n1	2%
C=CCNc1nnc(-c2cccc3ccccc23)o1	?	nsP2 cell sec=26%;NSP2 full ctr=23µM*;Furin counterscr=?;nsP2 NS23 pep=?;Papain counter=-4%;nsP2pro confirm=7.1µM*;HCV NS3 4A cs=?
CCc1ccc(-n2c(CCC(=O)O)ccc2-c2cccs2)cc1	-18%
CC1=C2C[C@@]3(C)[C@@H](CCC[C@@H]3C)C[C@@]2(O)OC1=O	-27%
Nc1nc(O)c(C2=C3C(=Nc4ccccc43)C(=O)NCC2)[nH]1	?	nsP2 cell sec=6%;NSP2 full ctr=-3%;Furin counterscr=-9%;nsP2 NS23 pep=-12%;Papain counter=-14%;nsP2pro confirm=-21%;HCV NS3 4A cs=i
C=CCC1=C[C@]2(OC)[C@H](C)[C@@H](c3ccc(OC)c(OC)c3)O[C@]2(OC)CC1=O	-3%
N#Cc1ccc(NC(=O)Nc2nnc(-c3ccncc3)s2)cc1Br	-10%
COC(=O)[C@@H](O)[C@H]1[C@@]2(C)CC3(O)[C@@H](C(=O)[C@H]2O)[C@]24O[C@]25CC(=O)O[C@@H](c2ccoc2)[C@]5(C)CCC4[C@]13C (stereo partly drawn)	17%[10 µM]
COC(=O)[C@H](O)[C@H]1C(C)(C)[C@H](OC(C)=O)[C@@]2(O)C(=O)[C@]1(C)C1CC[C@]3(C)C(CC(=O)O[C@H]3c3ccoc3)[C@]13O[C@@H]32 (stereo partly drawn)	?	nsP2 cell sec=0%[17.6 µM];NSP2 full ctr=?;Furin counterscr=-4%[17.3 µM];nsP2 NS23 pep=4%[17.2 µM];Papain counter=-8%[17.2 µM];nsP2pro confirm=-14%[8.62 µM];HCV NS3 4A cs=?
O=C1CCCC2=C1C(c1[nH]ncc1Cl)NC(=NCc1ncc[nH]1)N2 (stereo not drawn)	-5%
O=S1(=O)N=C(Oc2ccccc2Br)c2ccccc21	i
Cc1cc(C(=O)CN2CCCC2)c(C)n1-c1ccc(F)cc1	5.6µM*!	nsP2 cell sec=-13%;NSP2 full ctr=14%;Furin counterscr=-7%;nsP2 NS23 pep=-14%;Papain counter=-19%;nsP2pro confirm=-1%;HCV NS3 4A cs=i
c1cncc(CN2CCn3c(nnc3C3CCCNC3)C2)c1 (stereo not drawn)	?	nsP2 cell sec=7%
CCOc1ccc(CCNC(=O)c2ccccn2)cc1OCC	0%
COc1ccc(-c2csc(NC(=O)[C@H]3CCCCN3S(=O)(=O)c3ccc(C)cc3)n2)cc1	2%
O=C(NCC(F)(F)F)c1cc(C2CCN(C(=O)c3cc(-c4ccco4)[nH]n3)CC2)[nH]n1	1.1µM*	nsP2 cell sec=-12%
N#Cc1ccc(N2N=C3c4ccc(C(=O)O)cc4CC[C@@H]3[C@@H]2C2CCCC2)cc1Cl	78%
CCN1CCN(Cc2ccc(Nc3ncc(F)c(-c4cc(F)c5nc(C)n(C(C)C)c5c4)n3)nc2)CC1	162%
NC(Cc1ccccc1)C(=O)N1CCC2(CC1)CN(C(=O)c1ccc(Cl)cc1)CCO2 (stereo not drawn)	-10%
C[C@@H]1O[C@@H](O[C@H]2[C@@H]3C=CO[C@@H](O[C@@H]4O[C@H](CO)[C@@H](O)[C@H](O)[C@H]4O)[C@@H]3[C@@]3(CO)O[C@@H]23)[C@H](OC(=O)/C=C/c2ccccc2)[C@H](O)[C@H]1O	23%[10 µM]
CSc1ncc(Cl)c(C(=O)NCc2ccc(C)cc2)n1	-3%
Cc1ccc(S(=O)(=O)Nc2cncc(C(=O)Nc3nc(-c4ccccc4)cs3)c2)cc1	i
Cc1ccc(OCCn2c(CCNC(=O)C3CCNCC3)nc3ccccc32)cc1	0%
CC(=O)Nc1sc2c(c1-c1ccc(C(F)(F)F)cc1)CCNC2	-10%
CC(C)OC(=O)[C@H](C)N[P@@](=O)(OC[C@H]1O[C@@H](n2ccc(=O)[nH]c2=O)[C@](C)(F)[C@@H]1O)Oc1ccccc1	-7%
SMILES	nsP2pro inh	others
CCCCC1CCN(CCCC(=O)c2ccccc2C)CC1	-14%
COc1ccccc1N1CCN(C(c2ccc(Cl)cc2)c2nnc(-c3cccc(F)c3)o2)CC1 (stereo not drawn)	-13%
CCCC[C@H](NC(C)=O)C(=O)N[C@H]1CC(=O)NCCCC[C@@H](C(=O)O)NC(=O)[C@H](Cc2c[nH]c3ccccc23)NC(=O)[C@H](CCCN=C(N)N)NC(=O)[C@@H](Cc2ccccc2)NC(=O)[C@H](Cc2cnc[nH]2)NC1=O	0%
CO[C@@H](Cc1ccc(OCCc2nc(-c3ccccc3)oc2C)c2ccsc12)C(=O)O	9.9µM*	nsP2 cell sec=21%;NSP2 full ctr=0%;Furin counterscr=-6%;nsP2 NS23 pep=i;Papain counter=?;nsP2pro confirm=?;HCV NS3 4A cs=i
Cc1ccnc(NC(=S)N2CCc3cc(C(F)(F)F)ccc3C2)c1	i
CN(CCc1ccc(Nc2ncc(-c3cccnc3)s2)cc1)Cc1ccccc1	67%
COc1cccc(CN2Cc3cc(NC(=O)c4ccc(F)cc4F)ccc3OC(C)C2=O)c1 (stereo not drawn)	-15%
CNCC(=O)OCc1cccnc1N(C)C(=O)OC(C)[n+]1cnn(C[C@](O)(c2cc(F)ccc2F)[C@@H](C)c2nc(-c3ccc(C#N)cc3)cs2)c1 (stereo partly drawn)	14%
Cc1ccc(NC(=O)Cn2c(=O)n(CCC(=O)NCc3ccc4c(c3)OCO4)c(=O)c3sccc32)c(C)c1	-21%
O=C1OCCN1C1CCN(Cc2ccc(F)cc2)CC1	0%[39.2 µM]
CC(C(=O)O)c1ccc(C(=O)c2cccs2)cc1 (stereo not drawn)	-17%[39.2 µM]
CC(C)N1C[C@@H]2OCC(=O)N(Cc3ccccc3)[C@@H]2C1	-19%[39.2 µM]
CC(=O)O[C@H]1C[C@@H](O)C(C)(C)C2C[C@@H](OC(C)=O)[C@]3(C)C(CC[C@@]4(C)[C@H](c5ccoc5)OC(=O)[C@H]5O[C@]543)[C@]21C (stereo partly drawn)	-25%[10 µM]
C[C@@H]1CC[C@]2(C)C3(C)CC[C@@]2(OC3=O)[C@@]12C[C@H](c1ccoc1)OC2=O	2.4µM*	nsP2 cell sec=-11%[33.5 µM];NSP2 full ctr=7.2µM*;Furin counterscr=5%[33.5 µM];nsP2 NS23 pep=?;Papain counter=-9%[33.5 µM];nsP2pro confirm=2.2µM*;HCV NS3 4A cs=1.8µM*
C=C1CC23CCC4[C@@](C)(CCC[C@@]4(C)C(=O)O)C2CCC1C3 (stereo partly drawn)	13%
CC(=O)OC1C(OC(=O)c2ccccc2)C2C(C)(C)CC(=O)CC2(C)C23CCC(C)(C2)C(O)CC13 (stereo not drawn)	41%[10 µM]
COc1cccc(CNc2ccc(S(=O)(=O)Nc3ccccn3)cc2)c1O	i
CC(C)[C@H]1C(=O)N[C@@H](CCCN=C(N)N)C(=O)NCC(=O)N[C@@H](CC(=O)O)C(=O)N[C@H](Cc2ccccc2)C(=O)N1C	-1%
CCN(c1ccccc1)S(=O)(=O)c1ccc(NC(=O)c2nc(S(C)(=O)=O)ncc2Cl)cc1	?	nsP2 cell sec=2.6µM*;NSP2 full ctr=4.1µM*;Furin counterscr=-6%;nsP2 NS23 pep=5.8µM*;Papain counter=-15%;nsP2pro confirm=4.5µM*;HCV NS3 4A cs=i
C=C[C@@H]1C[C@]1(NC(=O)[C@@H]1C[C@@H](Oc2ncc(OC)c3ccc(Cl)cc23)CN1C(=O)[C@@H](NC(=O)OC(C)(C)C)C(C)(C)C)C(=O)NS(=O)(=O)C1CC1	-14%
Cc1cc(C)nc(NC(=S)N2CCN(c3cncnc3)CC2)c1	3%
